Results on 16 molecules are retold here after PubChem BioAssay.

Activity calls are given as the source filed them.

The target in one test is Albumin (Bos taurus) (UniProt P02769). Kind of test: bovine serum albumin binders on microarray, profiling panel, artefact control for SMM control protein annotation, biochemical, small-molecule microarray, Alexa647 label, 635/667 nm fluorescence (AID 1118).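 Further: score merges 667 nm emission intensity and signal-to-noise per printed compound spot.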 The following applies: BSA-A647 binding, fluorescence 635 nm, higher = more signal.
Test [1] is described as follows: small-molecule microarray binders of probe aXIP, primary screen, biochemical, NeuroSMM set, 635/667 nm fluorescence (AID 1119).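 Further: probe is the protein aXip251-270 applied at 1 µg/mL to compound-printed slides; binding of probe to printed compounds measured as 667 nm fluorescence plus signal to noise.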 As to conditions: higher = more signal, called active from +8 up or from −8 down.
The nature of test [2]: small-molecule binders of probe aNOTCH3, primary screen, biochemical, small-molecule microarray, 635/667 nm fluorescence (AID 1120).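 Further: probe is a biotin-tagged antibody raised against NOTCH3 rather than NOTCH3 protein; score merges spot fluorescence near 667 nm with spot signal to noise.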 The following applies: higher = more signal.
Test [3] in a line: small-molecule binders of probe aNOTCH2, primary screen, biochemical, small-molecule microarray, 635/667 nm fluorescence (AID 1121).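 Further: score merges feature fluorescence read at 667 nm with its signal to noise.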 The following applies: higher = more signal.
For test [4], the target named is Carbonic anhydrase 2 (Homo sapiens) (UniProt P00918). The experiment in a line: CAII small-molecule binders, profiling panel, biochemical, small-molecule microarray, Alexa647-labelled CAII (AID 1122). The following applies: CAII-A647 binding fluorescence, higher = more signal.
Test [5] in a line: COS7 lysate on small-molecule microarray, probe aHis, 635 nm (AID 1123).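 Further: z-score combines 667nm fluorescence intensity with signal-to-noise per printed compound spot.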 The following applies: COS7 cell lysate, fluorescence, higher = more signal.
Test [6] is described as follows: compound binding in COS7 lysate, probe aLAP1, primary screen, cell lysate, small-molecule microarray (AID 1124).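 Further: lysate comes from COS7 cells expressing LAP1 and is applied at 0.3 µg/mL; score merges spot fluorescence near 667 nm with signal-to-noise over triplicate slides.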 As to conditions: probe aLAP1, fluorescence, higher = more signal.
A further test concerns Sam68 (KHDRBS1). Kind of test: Sam68 small-molecule binders, primary screen, biochemical, small-molecule microarray, 635 nm fluorescence (AID 1125).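 Further: score merges 667 nm channel intensity with signal to noise over triplicate slides.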 As to conditions: small-molecule microarray binding, higher = more signal.
Test [7] relates to Chordin-like protein 2 (CHRDL2). The experiment in a line: CHRDL2 small-molecule binders, primary screen, biochemical, small-molecule microarray, 635 nm fluorescence (AID 1126).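 Further: printed compound slides probed with Chrdl2 protein at 4 µg/mL for 1 h at 4 C; score merges 667 nm emission intensity with signal to noise over three replicate slides.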 As to conditions: small-molecule microarray binding, fluorescence 635 nm; higher = more signal.
Test [8] has as its target Concanavalin-A (Canavalia ensiformis) (UniProt P02866). The experiment in a line: ConA small-molecule binders, primary screen, artefact control for SMM control protein annotation, biochemical, small-molecule microarray, Alexa647 label, 635 nm (AID 1127).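 Further: z combines 667 nm emission intensity with signal-to-noise across three replicate slides.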 As to conditions: ConA-A647 binding fluorescence, higher = more signal.

Sequence of Concanavalin-A (Canavalia ensiformis) (P02866 whole entry, looked up): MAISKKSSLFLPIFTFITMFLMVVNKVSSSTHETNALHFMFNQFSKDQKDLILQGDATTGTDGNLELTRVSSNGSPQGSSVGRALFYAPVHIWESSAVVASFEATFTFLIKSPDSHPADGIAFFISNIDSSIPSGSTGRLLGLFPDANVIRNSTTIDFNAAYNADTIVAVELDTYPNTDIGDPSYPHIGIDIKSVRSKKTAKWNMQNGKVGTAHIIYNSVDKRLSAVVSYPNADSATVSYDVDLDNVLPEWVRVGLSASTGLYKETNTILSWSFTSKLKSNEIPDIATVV
Sequence of Albumin (Bos taurus) (P02769 whole entry, looked up): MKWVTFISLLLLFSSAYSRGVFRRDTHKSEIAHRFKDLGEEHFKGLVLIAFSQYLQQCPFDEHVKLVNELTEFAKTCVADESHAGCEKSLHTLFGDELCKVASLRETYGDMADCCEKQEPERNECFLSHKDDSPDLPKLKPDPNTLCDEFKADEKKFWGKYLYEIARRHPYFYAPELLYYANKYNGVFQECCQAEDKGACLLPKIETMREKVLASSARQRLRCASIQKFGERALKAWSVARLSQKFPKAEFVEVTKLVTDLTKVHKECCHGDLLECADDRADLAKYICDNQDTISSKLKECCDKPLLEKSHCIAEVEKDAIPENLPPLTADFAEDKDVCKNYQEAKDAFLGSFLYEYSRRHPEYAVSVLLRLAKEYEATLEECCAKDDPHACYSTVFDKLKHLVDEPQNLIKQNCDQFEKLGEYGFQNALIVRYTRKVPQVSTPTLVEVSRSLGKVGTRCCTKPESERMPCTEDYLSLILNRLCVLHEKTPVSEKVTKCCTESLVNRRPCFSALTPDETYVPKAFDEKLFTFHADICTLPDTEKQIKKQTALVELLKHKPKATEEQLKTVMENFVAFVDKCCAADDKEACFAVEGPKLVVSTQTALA

Consider `CCCCC(O)C1C=CC2C(=O)N(c3ccccc3)C(=O)C2N1Nc1ccc(C#N)cc1` (stereo not given), for which the composite z-score is 0.859 with Albumin (Bos taurus); 0.426 in test [2]; 0.349 in test [3]; 0.721 in [4]; 2.68 in [5]; 1.23 in test [6]. The composite z-score in the test with Sam68 (KHDRBS1) is 1.17; in [7], -0.0433; in test [8], 0.778. In addition, in [1], the composite Z-score is 0.22 (inactive).

`O=C1C2C=CC(C(O)C3CCCCC3)N(n3cnnc3)C2C(=O)N1Cc1ccccc1` (stereo not given): the composite z-score with Albumin (Bos taurus) was 0.835; in test [2], 0.341; in [3] it was -0.0527; in [4] it was 0.597; in test [5], 2.23; in [6], 0.343. The composite z-score with Sam68 (KHDRBS1) was 1.29; in test [7] it was -0.0651; in test [8] it was 0.698. In test [1], the composite Z-score was 0.288 (inactive).

In the case of `COc1ccc([Si](C)(C)[C@H]2[C@H](CCO)O[C@@]3(C(=O)N(Cc4cccc(N5C(=O)c6ccccc6Oc6ccccc65)c4)c4ccccc43)[C@@H]2C)cc1`, the composite z-score with Albumin (Bos taurus) was 0.446; in test [2], -0.0647; in test [3], -0.147; in test [4], 0.287; in test [5], 0.575; in [6], 0.755. Further, the composite z-score with Sam68 (KHDRBS1) is 0.499; in [7], -0.122; in test [8], 0.843. Moreover, the composite Z-score in [1] is 0.142 (inactive).

Take `CC=CC(O)C1C=CC2C(=O)NC(=O)C2N1Nc1ccc(Cl)cc1Cl` (stereo not given): the composite z-score with Albumin (Bos taurus) was 0.7; in [2], 0.033; in [3] it was -0.0698; in test [4], 0.59; in test [5] it was 1.72; in [6], 0.465. Also, the composite z-score in the test on Sam68 (KHDRBS1) is -0.227; in test [7] it was 0.853; in test [8] it was -0.953. Further, in test [1], the composite Z-score is 1.23 (inactive).

On to `CCOC(=O)C1=C[C@@H](C(C)(C)C)N(S(=O)(=O)c2ccc(C)cc2)[C@H]1c1ccc(C#N)cc1`, for which the composite z-score in the test with Albumin (Bos taurus) was 0.684; in test [2], 0.0935; in test [3], 0.0655; in test [4], 0.632; in test [5] it was 2.72; in test [6] it was 0.969. Also, the values for the composite z-score (in the test with Sam68 (KHDRBS1); in test [7]; in test [8]) were 1.31, 0.582 and 1.09, respectively. Moreover, the composite Z-score in test [1] is -0.795 (inactive).

As for `CN(C)c1ccc(C(O)C2C=CC3C(=O)N(Cc4ccccc4)C(=O)C3N2n2cnnc2)cc1` (stereo not given), the composite z-score in the test with Albumin (Bos taurus) was -0.184; in test [2], -0.0023; in [3] it was -0.0993; in test [4] it was 0.244; in [5] it was 0.0348; in test [6] it was -0.0894. The values for the composite z-score (in the test with Sam68 (KHDRBS1); in test [7]; in test [8]) were -0.671, 0.245 and -0.46, respectively. For the same molecule, the composite Z-score in test [1] was 0.111 (inactive).

For the molecule `C=CCC(OC(C)=O)[C@@H]1[C@@H](N(Cc2cc3ccccc3o2)C(=O)Cc2ccc(OC)cc2)c2cc(OCCCO)ccc2N1C(=O)c1ccc2ccccc2n1` (stereo not given in full), the composite z-score with Albumin (Bos taurus) is 0.277; in [2] it was 0.0642; in test [3], -0.0303; in test [4], -0.0176; in test [5] it was 0.361; in test [6], -0.156. Moreover, the composite z-score with Sam68 (KHDRBS1) is -0.11; in test [7], 0.498; in test [8], 0.0557. Further, in [1], the composite Z-score is -0.0847 (inactive).

As to `O=C(NC1CC1)[C@@H]1c2ccccc2C(=O)N(CC23CC4CC(CC(C4)C2)C3)[C@H]1c1ccc(CO)cc1`, the composite z-score is 0.654 with Albumin (Bos taurus); 0.183 in test [2]; -0.0495 in test [3]; 0.388 in test [4]; 2.18 in [5]; 0.99 in [6]. Also, the figures for the composite z-score (in the test on Sam68 (KHDRBS1); in test [7]; in test [8]) were 1.31, 1.16 and 1.16, respectively. The composite Z-score in test [1] is -0.0662 (inactive).

For `CC1CC/C=C\[C@H]2OC34C=CCN(CCN5CCOCC5)C(=O)[C@H]3N(CCCO)C(=O)[C@@H]4C2C(=O)O1` (stereo not given in full), the composite z-score with Albumin (Bos taurus) is -1.3; in test [2], -0.068; in test [3] it was -0.164; in test [4] it was 0.91; in test [5], -0.531; in test [6], 0.305. Besides, the results for the composite z-score (in the test with Sam68 (KHDRBS1); in [7]; in test [8]) were 0.0414, -0.727 and -0.187, respectively. For the same molecule, the composite Z-score in test [1] was 0.0485 (inactive).

As to `NC(=O)N1C(=O)C2C(C1=O)C1C=C(CCCO)C2C(c2ccc(CN3CCCC3)cc2)N1Cc1sc2ccccc2c1Cl` (stereo not given), the composite z-score is 0.492 with Albumin (Bos taurus); 0.124 in test [2]; -0.258 in test [3]; 0.832 in test [4]; 0.712 in test [5]; 0.242 in test [6]. Further, the composite z-score with Sam68 (KHDRBS1) was -0.0045; in test [7], -0.352; in [8], 0.271. Further, the composite Z-score in [1] was -1.02 (inactive).

`O=C1C2C=CC(C(O)c3c(F)cccc3Cl)N(Nc3ccc([N+](=O)[O-])cc3)C2C(=O)N1c1ccccc1` (stereo not given): the composite z-score with Albumin (Bos taurus) was 0.589; in test [2], 0.465; in [3] it was -0.037; in test [4] it was 0.804; in test [5], 2.83; in test [6] it was 1.43. Further, the composite z-score with Sam68 (KHDRBS1) was 1.3; in [7], 0.268; in test [8], 1.11. Besides, in test [1], the composite Z-score was -0.0608 (inactive).

On to `COC(=O)[C@H](Cc1ccc(O)cc1)N[C@@H](/C=C/C1CC1)[C@H](O)Cc1ccccc1`, for which the composite z-score is -0.394 with Albumin (Bos taurus); -0.127 in test [2]; -0.172 in test [3]; -0.231 in test [4]; -0.635 in test [5]; -0.125 in test [6]. Moreover, the composite z-score was 0.0476 in the test on Sam68 (KHDRBS1), 0.202 in test [7] and -0.407 in [8]. In addition, in test [1], the composite Z-score is -0.414 (inactive).

On to `COc1ccc(CCNC(=O)[C@@H]2c3ccccc3C(=O)N(Cc3ccccc3OC)[C@H]2c2ccc(CO)cc2)cc1`, for which the composite z-score with Albumin (Bos taurus) was 0.454; in test [2], -0.176; in test [3], -0.0068; in test [4] it was 0.533; in [5], 1.59; in [6] it was 0.886. The figures for the composite z-score (in the test on Sam68 (KHDRBS1); in test [7]; in test [8]) were 1.28, -0.246 and 0.792, respectively. In test [1], the composite Z-score was 0.511 (inactive).

For `CCN(CC)c1ccc(N2CC=CC34O[C@@H]5C=CCCOC(=O)C5[C@H]3C(=O)N(C(C)CO)[C@@H]4C2=O)cc1` (stereo not given in full), the composite z-score with Albumin (Bos taurus) is 0.653; in test [2], 0.102; in [3], -0.159; in [4] it was 0.835; in test [5], -0.806; in test [6] it was 0.385. Besides, the figures for the composite z-score (in the test with Sam68 (KHDRBS1); in test [7]; in test [8]) were -0.304, -0.0271 and -0.361, respectively. Also, the composite Z-score in [1] is 0.195 (inactive).

Consider `CN(C)CCCNC(=O)[C@@H]1c2ccccc2C(=O)N(Cc2ccccc2C(F)(F)F)[C@H]1c1ccc(CO)cc1`, for which the composite z-score with Albumin (Bos taurus) is 0.334; in [2], -0.0106; in [3] it was -0.0996; in test [4] it was 0.338; in [5], 1.35; in [6] it was 0.2. Also, the composite z-score is 0.793 with Sam68 (KHDRBS1), -1.5 in test [7] and 0.0021 in test [8]. Moreover, the composite Z-score in test [1] was 0.0871 (inactive).

For `COCCCNC(=O)[C@@]1(CCS(=O)(=O)c2ccccc2)COC(c2ccc(OCCCO)cc2)=N1`, the composite z-score was 0.595 in the test with Albumin (Bos taurus); 0.567 in [2]; 0.0551 in test [3]; 0.919 in test [4]; 3.36 in [5]; 0.706 in test [6]. Besides, the composite z-score was 1.14 in the test on Sam68 (KHDRBS1), -0.804 in test [7] and 0.945 in test [8]. The composite Z-score in test [1] is 0.197 (inactive).
